Screening results from PubChem.
An excerpt weighted towards active compounds, which were near 3.3% of everything screened.
PRMT1 inh: PRMT1 (human) inhibition, primary screen | recombinant PRMT1, activity-based probe fluorescence polarization | inhibition, % at 2.79 µM | Q99873 | actives 1.3% (n = 370,000);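 active means inhibition above about 21% made by adding two undisclosed values, limit read from the data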
NOD2 RIPK2 PPI: inhibitors of human NOD2-RIPK2 interaction; inhibition, % at 4.98 µM; CHO BLA complementation NOD2-RIPK2, CCF4 ratio; O43353; actives 0.38% (n = 360,000); in the data active means inhibition above about 21%;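 further: 0% = vehicle only and 100% = reference blocker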
Target sequence (O43353 whole entry, looked up): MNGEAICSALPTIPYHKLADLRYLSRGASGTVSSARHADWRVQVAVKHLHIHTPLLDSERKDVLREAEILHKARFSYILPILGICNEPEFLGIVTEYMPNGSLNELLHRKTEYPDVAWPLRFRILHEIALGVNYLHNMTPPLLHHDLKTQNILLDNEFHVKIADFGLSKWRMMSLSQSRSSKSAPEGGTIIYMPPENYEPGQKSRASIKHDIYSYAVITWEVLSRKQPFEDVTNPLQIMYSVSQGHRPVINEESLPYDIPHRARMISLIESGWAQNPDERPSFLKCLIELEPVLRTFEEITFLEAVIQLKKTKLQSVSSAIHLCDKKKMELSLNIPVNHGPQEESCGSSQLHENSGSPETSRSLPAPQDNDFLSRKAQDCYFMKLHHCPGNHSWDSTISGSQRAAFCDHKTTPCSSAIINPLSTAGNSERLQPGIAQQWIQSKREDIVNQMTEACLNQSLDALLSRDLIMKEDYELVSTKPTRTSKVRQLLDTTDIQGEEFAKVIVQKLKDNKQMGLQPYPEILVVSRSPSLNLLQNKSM
TLR9-MyD88 block: inhibitors of human TLR9-MyD88 binding; CHO BLA complementation TLR9-MyD88, CCF4 FRET ratio; inhibition, % at 4.98 µM; Q9NR96+Q99836; actives 0.21% (n = 340,000);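 active means inhibition above the mean over all tested compounds plus 3 SD, cut at about 21% in these data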;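 further: 0% = DMSO only wells and 100% = clavulanate BLA inhibitor control wells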
TLR4 MyD88 comp: TLR4-MyD88 interaction inhibition in cells | HeLa CL3-4 TLR4/MyD88 BLA complementation, FRET ratio | inhibition, % at 8.4 µM | actives 0.18% (n = 200,000) | AID 861; in the data active means inhibition above about 25%;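 further: 0% = vehicle and 100% = reference inhibitor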
ABHD5 PLIN5 PPI: ABHD5-PLIN5 protein interaction inhibition; Q00G26+Q8WTS1; Split G. princeps luciferase complementation, luminescence, 4 h; inhibition, % at 4 µM; actives 0.78% (n = 360,000);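 active means inhibition above the mean inhibition across every tested compound plus 3 SD, cut at about 22% in these data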;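 further: 0% = DMSO only wells and the 100% control is not disclosed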
rCAG binder: r(CAG) repeat RNA binding. inhibition, % at 3 µM. actives 1.3% (n = 370,000). TO-PRO-1 dye displacement fluorescence;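 active means inhibition above the plate cutoff, the mean of all test compounds on that plate plus 3 SD, cut at about 35% in these data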;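 further: 0% = DMSO alone and 100% = 100 µM mitoxantrone as full dye displacement; higher means more dye released from RNA so lower well fluorescence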
ABHD5 PLIN5 conf: confirmation of human ABHD5-PLIN5 interaction inhibitors. actives 67% (n = 2,200). shares compounds with ABHD5 PLIN5 PPI. biochemical ABHD5-PLIN5 interaction, luminescence. inhibition, % at 4 µM; in the data active means inhibition above about 23%;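 further: 0% = DMSO vehicle wells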
HNF4 split-luc: counter-screen for ABHD5-PLIN5 inhibitors: HNF4 split-luciferase. shares compounds with ABHD5 PLIN5 PPI. HNF4 dimerization, luminescence, biochemical. inhibition, % at 4 µM. actives 77% (n = 2,200);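 active means mean inhibition across replicate wells exceeding the computed hit threshold, cut at about 13% in these data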;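 further: light from luciferase halves that rejoin when HNF4 fusion proteins dimerize; 0% = DMSO only wells and the 100% control is not given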
The depositor's hits bear a star; . = no result given.

SMILES | PRMT1 inh | NOD2 RIPK2 PPI | TLR9-MyD88 block | TLR4 MyD88 comp | ABHD5 PLIN5 PPI | rCAG binder | ABHD5 PLIN5 conf | HNF4 split-luc
CC(C)c1[nH]nc2c1C(c1ccc(F)cc1)N(Cc1ccccc1)C2=O (configuration not stated) | 0 | . | . | . | . | 2 | . | .
COc1ccc(-c2coc3cc4oc(=O)c(CC(=O)O)c(C)c4cc23)cc1 | 3 | 2 | -9 | . | 0 | 3 | . | .
O=C(COc1cc(O)c2c(=O)c3ccccc3oc2c1)OCc1ccccc1 | -1 | -11 | -6 | . | 2 | -3 | . | .
N#CCCn1cc(/C=C2\NC(=S)N(c3ccccc3)C2=O)c(-c2ccc(F)cc2)n1 | -2 | -2 | 8 | -8 | 5 | 19 | . | .
Cc1cc(OCC(=O)Nc2ccc(N3CCN(C)CC3)cc2)ccc1Cl | -6 | 0 | 5 | . | 4 | -8 | . | .
CCCCn1c(N)c(N(CC(C)C)C(=O)c2ccc(N3C(=O)CCC3=O)cc2)c(=O)[nH]c1=O | -1 | -12 | 3 | . | 3 | -2 | . | .
CSc1sc(-c2ccnc(SCC(=O)C(C)(C)C)n2)c2c1C(=O)CC(C)(C)C2 | 1 | -5 | -10 | . | 23* | 6 | -5 | -5
O=C(/C=C/c1cccnc1)c1ccc([N+](=O)[O-])cc1 | 6 | -3 | 3 | . | 57* | 4 | 89* | 94*
COc1ccc(CC(N)c2csc(NC(=O)Nc3ccccc3C(C)(C)C)n2)cc1 (configuration not stated) | 0 | -12 | . | . | -11 | 13 | . | .
Cc1ccc(S(=O)(=O)/N=C/c2ccco2)cc1 | 0 | 3 | 3 | -26 | 92* | -1 | 6 | 8
O=C(/C=C/c1ccc2c(c1)OCCCO2)c1ccccc1O | 1 | 10 | 2 | 16 | 27* | 2 | 78* | 53*
Cc1ccccc1Oc1nc2c(C)cccn2c(=O)c1/C=C(\C#N)C(=O)Nc1c(C)n(C)n(-c2ccccc2)c1=O | 3 | -4 | 4 | 4 | 28* | 2 | 49* | 35*
O=c1[nH]c(/C=C/c2cccc([N+](=O)[O-])c2)c([N+](=O)[O-])c(=O)[nH]1 | 5 | 2 | 7 | . | 25* | 13 | 91* | 85*
O=C1CC(c2ccccc2)CC(=O)C1Sc1ccc(Cl)cc1 (configuration not stated) | 6 | -6 | -1 | -2 | -1 | 7 | . | .
CCN1CCN(c2cc(N3CCc4ccccc4C3)c(F)cc2[N+](=O)[O-])CC1 | -2 | 7 | -3 | 17 | 26* | -3 | 15 | 3
O=S(=O)(NCc1ccccc1)c1ccc(Cl)cc1 | -2 | -2 | 4 | 1 | 2 | -2 | . | .
Cc1cccc(C)c1NC(=O)C(c1ccccc1)n1c(=O)c(-c2ccco2)nc2ccccc21 (configuration not stated) | 12 | 0 | . | . | 88* | 31 | 56* | 23*
Cc1ccc(/C=C/C(=O)Nc2ccc(N(C)C)cc2)o1 | 2 | -1 | -3 | -5 | 1 | 3 | . | .
Cc1cc(Br)ccc1NC(=O)CN(C)Cc1cccs1 | 0 | -10 | -6 | . | 7 | 0 | . | .
Oc1ccc(Cl)cc1/C=C/c1ccc2cccc(O)c2n1 | -2 | 5 | 13 | -4 | 0 | 32 | . | .
Cc1ccc2nc3c(cc2c1)CN(Cc1ccco1)C(=NCC1CCCO1)S3 (configuration not stated) | 3 | 7 | -6 | -13 | 18 | 1 | . | .
CCCC(C)c1oc(=O)cc(O)c1C (configuration not stated) | 11 | -12 | -3 | . | -7 | 16 | . | .
CCCC(=O)NC(c1cccc([N+](=O)[O-])c1)c1ccc2cccnc2c1O (configuration not stated) | 0 | 7 | 3 | . | 29* | 8 | 26* | 0
Cc1ccc(-n2sc3ccccc3c2=O)cc1 | 76* | 15 | 5 | 8 | 31* | 0 | 10 | 114*
Fc1ccc(-c2nc3c4ccccc4ccn3c2Cc2ccccc2C(F)(F)F)cc1 | . | -6 | . | . | -6 | . | . | .
SMILES | PRMT1 inh | NOD2 RIPK2 PPI | TLR9-MyD88 block | TLR4 MyD88 comp | ABHD5 PLIN5 PPI | rCAG binder | ABHD5 PLIN5 conf | HNF4 split-luc
CN(C)CCC1(C2=CCCC2)CC/C(=C/c2ccc(Cl)cc2)C1=O (configuration not stated) | 4 | 12 | -2 | . | 32* | 5 | 39* | 21*
Cc1cccc(C(=O)NCC(=O)NCCCSc2ccccc2)c1 | 0 | -13 | -5 | . | 4 | -4 | . | .
O=C(C1CCCO1)N1CCN(Cc2c(O)ccc3ccccc23)CC1 (configuration not stated) | 23* | -3 | 2 | 7 | 41* | -2 | 72* | 102*
Cn1c(=O)c(=O)n(C)c2cc([N+](=O)[O-])c([N+](=O)[O-])cc21 | 6 | 9 | 11 | 21 | 100* | -1 | 2 | 4
CCCCCNC(=O)C(c1ccncc1)n1c(=O)c(-c2ccco2)nc2ccccc21 (configuration not stated) | 8 | -11 | . | . | 58* | 18 | 35* | 15*
ON=Cc1ccnc2ccccc12 | -3 | 2 | 6 | . | -1 | 3 | . | .
CN(C)CCCN(C(=O)c1ccco1)c1nc2ccc(Br)cc2s1 | -4 | -3 | -3 | 16 | 25* | 3 | 17 | 7
CC(C)(C)C(=O)Nc1ccc(C(=O)NNC(=O)c2ccccc2)cc1 | -1 | -1 | 0 | 6 | -2 | -3 | . | .
CC1CCN(S(=O)(=O)c2ccc(NC(=O)Cc3ccccc3)cc2)CC1 | 3 | -1 | 9 | -8 | 33* | 6 | 50* | -4
CN(C)CCCN(C(=O)c1ccco1)c1nc2ccc(Cl)cc2s1 | -1 | -7 | 8 | 0 | 24* | 3 | 18 | 10
COc1ccc(NC(=O)Nc2cccc(OC)c2)cc1 | 0 | -5 | -4 | 14 | -5 | 0 | . | .
COCCNC(=O)C1CCCN(C(=O)c2ccc3ccccc3n2)CC1 (configuration not stated) | 6 | -17 | . | . | -4 | 1 | . | .
C#CCOCCOCCOCCNc1nc(N2CCN(C(=O)CCCCCCCCCCNC(=O)[C@H](CCCCN)n3cc(CCO)nn3)CC2)nc(N2CCN(C(=O)CCCCCCCCCCNC(=O)[C@@H]([C@H](C)O)n3cc(C)nn3)CC2)n1 | . | 11 | -13 | . | 45* | . | 29* | 13*
C#CCOCCOCCOCCNc1nc(N2CCN(C(=O)CCCCCCCCCCNC(=O)[C@H](CCC(=O)O)n3cc(CCCCCN)nn3)CC2)nc(N2CCN(C(=O)CCCCCCCCCCNC(=O)[C@@H]([C@H](C)O)n3cc(C)nn3)CC2)n1 | . | 12 | 2 | . | 27* | . | 7 | 1
